What was measured:
Assay in all cases: log2 ratio of Biotin-Ahx-Ub-VS probe labelling (fragment/DMSO); higher = less target engagement (more negative = stronger competition), active = hit call of the paper (q ≤ 0.05, log2 ratio ≤ -1)
Conditions in all cases: compound concentration: 200 uM; treatment time: 3 h
OTUD6B = target: T1, OTUD6B (UniProt Q8N6M0)
T1 sequence (whole entry): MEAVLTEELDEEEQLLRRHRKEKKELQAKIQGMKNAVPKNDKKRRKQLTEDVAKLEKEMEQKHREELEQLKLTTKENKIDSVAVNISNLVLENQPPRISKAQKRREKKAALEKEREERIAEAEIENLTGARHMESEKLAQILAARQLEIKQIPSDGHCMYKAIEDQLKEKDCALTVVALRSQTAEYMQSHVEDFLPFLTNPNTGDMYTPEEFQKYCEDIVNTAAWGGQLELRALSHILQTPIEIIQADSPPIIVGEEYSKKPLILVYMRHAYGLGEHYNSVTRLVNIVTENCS
Method in brief: (§1)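 Average log2 ratios of fragment over vehicle were obtained by unpaired t-test from global-median-normalised Spectronaut label-free quantities. Proteins with ≥2 unique peptides were included. HEK293T lysate (495 µg per sample) was treated in triplicate with fragment at 200 µM or vehicle for 3 h, then with Biotin-Ahx-Ub-VS at 0.5 µM final for 1 h, and labelled DUBs were NeutrAvidin-enriched and run by diaPASEF LC-MS/MS.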

OTUD7B = target: T2, OTUD7B (UniProt Q6GQQ9)
T2 sequence (whole entry): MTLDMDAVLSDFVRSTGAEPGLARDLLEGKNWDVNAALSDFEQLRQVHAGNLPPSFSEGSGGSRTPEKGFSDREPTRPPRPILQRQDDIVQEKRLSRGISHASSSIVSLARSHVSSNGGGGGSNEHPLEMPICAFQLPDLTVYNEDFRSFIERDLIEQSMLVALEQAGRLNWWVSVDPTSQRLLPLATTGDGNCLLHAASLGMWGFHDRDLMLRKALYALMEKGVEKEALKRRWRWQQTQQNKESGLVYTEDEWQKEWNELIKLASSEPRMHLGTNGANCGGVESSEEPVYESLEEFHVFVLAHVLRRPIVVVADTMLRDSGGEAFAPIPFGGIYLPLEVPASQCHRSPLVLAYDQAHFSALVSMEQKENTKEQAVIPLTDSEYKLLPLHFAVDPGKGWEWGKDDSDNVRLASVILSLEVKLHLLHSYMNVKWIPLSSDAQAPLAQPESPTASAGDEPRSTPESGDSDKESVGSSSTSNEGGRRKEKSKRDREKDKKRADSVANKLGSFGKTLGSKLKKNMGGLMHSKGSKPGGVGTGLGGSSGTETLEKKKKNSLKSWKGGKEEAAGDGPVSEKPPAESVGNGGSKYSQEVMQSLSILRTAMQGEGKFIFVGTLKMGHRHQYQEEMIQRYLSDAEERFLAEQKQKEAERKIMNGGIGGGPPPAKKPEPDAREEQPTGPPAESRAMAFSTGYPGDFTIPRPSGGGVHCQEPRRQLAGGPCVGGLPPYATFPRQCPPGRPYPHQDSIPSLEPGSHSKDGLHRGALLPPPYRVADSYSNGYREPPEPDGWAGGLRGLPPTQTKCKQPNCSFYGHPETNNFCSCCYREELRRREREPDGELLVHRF
Method in brief: as §1

PRPF8 = PRPF8 (UniProt Q6P2Q9)
Method in brief: as §1

PSMD7 = target: T3, PSMD7 (UniProt P51665)
T3 sequence (whole entry): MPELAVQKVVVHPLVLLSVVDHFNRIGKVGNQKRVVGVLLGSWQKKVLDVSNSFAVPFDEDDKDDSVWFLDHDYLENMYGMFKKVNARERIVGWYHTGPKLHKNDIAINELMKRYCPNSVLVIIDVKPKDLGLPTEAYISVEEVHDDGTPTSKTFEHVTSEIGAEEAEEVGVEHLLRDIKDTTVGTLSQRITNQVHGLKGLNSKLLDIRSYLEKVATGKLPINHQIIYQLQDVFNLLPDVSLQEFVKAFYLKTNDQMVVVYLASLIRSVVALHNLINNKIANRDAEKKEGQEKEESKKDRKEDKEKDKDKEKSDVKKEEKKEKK
Method in brief: as §1

UCHL1 = UCHL1 (UniProt P09936)
Method in brief: as §1

UCHL3 = target: T4, UCHL3 (UniProt P15374)
T4 sequence (whole entry): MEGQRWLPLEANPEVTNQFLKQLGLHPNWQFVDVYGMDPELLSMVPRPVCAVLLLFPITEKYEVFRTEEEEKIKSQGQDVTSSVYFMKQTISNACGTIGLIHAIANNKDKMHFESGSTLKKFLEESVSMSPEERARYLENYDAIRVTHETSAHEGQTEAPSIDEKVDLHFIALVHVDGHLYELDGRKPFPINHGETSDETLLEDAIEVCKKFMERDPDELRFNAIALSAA
Method in brief: as §1

UCHL5 = target: T5, UCHL5 (UniProt Q9Y5K5)
T5 sequence (whole entry): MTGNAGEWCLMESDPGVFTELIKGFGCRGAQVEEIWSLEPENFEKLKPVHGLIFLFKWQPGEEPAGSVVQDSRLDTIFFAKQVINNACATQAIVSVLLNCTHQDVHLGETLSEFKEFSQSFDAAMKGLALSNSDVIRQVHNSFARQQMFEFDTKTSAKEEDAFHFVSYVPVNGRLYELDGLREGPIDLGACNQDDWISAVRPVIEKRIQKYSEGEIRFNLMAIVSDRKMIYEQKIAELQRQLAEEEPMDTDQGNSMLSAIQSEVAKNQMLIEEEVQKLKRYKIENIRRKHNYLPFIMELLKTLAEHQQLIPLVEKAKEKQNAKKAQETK
Method in brief: as §1

USP10 = USP10 (UniProt Q14694)
Method in brief: as §1

USP15 = target: T6, USP15 (UniProt Q9Y4E8)
T6 sequence (whole entry): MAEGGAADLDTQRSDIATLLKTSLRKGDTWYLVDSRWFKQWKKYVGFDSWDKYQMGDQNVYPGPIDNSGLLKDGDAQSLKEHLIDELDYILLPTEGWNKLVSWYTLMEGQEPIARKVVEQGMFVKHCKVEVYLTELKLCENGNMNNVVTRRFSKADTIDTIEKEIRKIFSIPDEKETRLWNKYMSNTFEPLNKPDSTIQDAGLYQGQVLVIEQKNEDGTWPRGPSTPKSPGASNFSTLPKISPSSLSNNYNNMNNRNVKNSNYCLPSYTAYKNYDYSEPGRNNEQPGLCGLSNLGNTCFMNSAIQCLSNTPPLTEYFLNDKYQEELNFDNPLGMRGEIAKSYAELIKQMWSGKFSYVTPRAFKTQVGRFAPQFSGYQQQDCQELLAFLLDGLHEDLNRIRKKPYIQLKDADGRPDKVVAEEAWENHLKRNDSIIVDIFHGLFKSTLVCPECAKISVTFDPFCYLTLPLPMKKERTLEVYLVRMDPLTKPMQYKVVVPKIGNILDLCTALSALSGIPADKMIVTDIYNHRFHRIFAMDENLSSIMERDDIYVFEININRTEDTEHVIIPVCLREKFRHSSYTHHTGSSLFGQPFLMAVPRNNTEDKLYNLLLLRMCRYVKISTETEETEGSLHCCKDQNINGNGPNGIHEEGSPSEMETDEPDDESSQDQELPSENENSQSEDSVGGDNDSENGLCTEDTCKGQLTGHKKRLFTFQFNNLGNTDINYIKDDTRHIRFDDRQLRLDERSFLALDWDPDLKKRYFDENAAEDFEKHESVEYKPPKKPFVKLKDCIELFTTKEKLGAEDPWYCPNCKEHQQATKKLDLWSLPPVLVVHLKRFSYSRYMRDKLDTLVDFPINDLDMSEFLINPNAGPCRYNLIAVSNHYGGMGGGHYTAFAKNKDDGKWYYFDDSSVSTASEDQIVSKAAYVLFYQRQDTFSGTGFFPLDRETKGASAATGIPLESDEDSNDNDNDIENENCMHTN
Method in brief: as §1

USP16 = USP16 (UniProt Q9Y5T5)
Method in brief: as §1

Measured: log2 ratio of Biotin-Ahx-Ub-VS probe labelling

Chain of USP10 (Q14694 whole entry): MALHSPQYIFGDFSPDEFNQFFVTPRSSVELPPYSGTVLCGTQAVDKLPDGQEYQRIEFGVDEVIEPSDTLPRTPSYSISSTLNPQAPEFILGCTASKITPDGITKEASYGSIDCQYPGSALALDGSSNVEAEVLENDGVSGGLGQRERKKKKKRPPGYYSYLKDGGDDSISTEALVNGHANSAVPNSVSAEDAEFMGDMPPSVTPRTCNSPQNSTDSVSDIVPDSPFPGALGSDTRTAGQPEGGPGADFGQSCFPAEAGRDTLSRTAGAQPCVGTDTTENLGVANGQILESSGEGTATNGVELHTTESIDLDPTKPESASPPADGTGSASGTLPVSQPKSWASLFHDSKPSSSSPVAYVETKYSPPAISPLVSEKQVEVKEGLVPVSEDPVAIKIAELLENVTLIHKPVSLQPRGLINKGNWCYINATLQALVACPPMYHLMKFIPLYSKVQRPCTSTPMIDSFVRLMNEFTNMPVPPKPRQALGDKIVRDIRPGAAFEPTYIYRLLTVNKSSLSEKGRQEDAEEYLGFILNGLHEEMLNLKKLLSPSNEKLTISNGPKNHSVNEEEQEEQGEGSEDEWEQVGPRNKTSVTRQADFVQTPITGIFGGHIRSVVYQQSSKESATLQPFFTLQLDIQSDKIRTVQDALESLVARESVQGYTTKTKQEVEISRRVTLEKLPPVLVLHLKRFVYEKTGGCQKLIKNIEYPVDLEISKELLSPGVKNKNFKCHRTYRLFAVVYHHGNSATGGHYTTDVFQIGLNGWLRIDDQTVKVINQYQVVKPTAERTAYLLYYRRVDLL
Chain of USP16 (Q9Y5T5 whole entry, looked up): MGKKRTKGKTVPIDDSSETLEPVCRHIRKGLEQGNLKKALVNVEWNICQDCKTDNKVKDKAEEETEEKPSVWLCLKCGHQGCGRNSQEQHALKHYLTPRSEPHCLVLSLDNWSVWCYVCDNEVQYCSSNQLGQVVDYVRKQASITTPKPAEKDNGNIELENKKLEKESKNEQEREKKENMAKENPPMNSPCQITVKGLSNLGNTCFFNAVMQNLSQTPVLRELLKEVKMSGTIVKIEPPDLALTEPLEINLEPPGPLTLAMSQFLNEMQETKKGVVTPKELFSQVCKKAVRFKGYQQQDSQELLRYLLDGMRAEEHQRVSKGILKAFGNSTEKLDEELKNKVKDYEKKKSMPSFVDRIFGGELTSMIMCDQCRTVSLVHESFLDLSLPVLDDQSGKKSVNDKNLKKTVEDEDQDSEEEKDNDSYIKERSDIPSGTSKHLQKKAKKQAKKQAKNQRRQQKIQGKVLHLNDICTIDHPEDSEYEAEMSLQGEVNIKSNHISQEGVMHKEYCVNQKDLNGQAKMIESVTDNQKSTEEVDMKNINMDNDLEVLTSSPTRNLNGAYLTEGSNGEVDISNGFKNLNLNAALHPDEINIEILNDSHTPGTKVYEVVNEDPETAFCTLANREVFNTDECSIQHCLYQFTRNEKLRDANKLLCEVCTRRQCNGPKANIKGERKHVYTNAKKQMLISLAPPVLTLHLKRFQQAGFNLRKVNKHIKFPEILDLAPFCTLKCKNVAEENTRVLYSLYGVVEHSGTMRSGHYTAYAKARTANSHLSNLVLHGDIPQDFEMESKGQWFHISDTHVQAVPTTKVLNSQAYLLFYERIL
Chain of UCHL1 (P09936 whole entry, looked up): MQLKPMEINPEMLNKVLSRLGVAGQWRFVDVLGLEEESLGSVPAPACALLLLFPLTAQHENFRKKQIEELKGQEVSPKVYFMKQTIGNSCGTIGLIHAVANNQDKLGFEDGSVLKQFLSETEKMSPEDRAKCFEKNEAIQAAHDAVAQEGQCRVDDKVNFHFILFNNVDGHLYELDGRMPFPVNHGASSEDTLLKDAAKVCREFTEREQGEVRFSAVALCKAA

O=C(CCl)N(Cc1ccsc1)C1CC1
inactive: OTUD6B 0.0351 | OTUD7B -0.317 | PRPF8 -0.0299 | PSMD7 -0.114 | UCHL1 -0.773 | UCHL3 0.415 | UCHL5 -0.238 | USP10 -0.125 | USP15 0.02 | USP16 0.463
